# Active and inactive are the calls of the source. The call rests on the fitted dose curve; in most records, active means well fitted curve in the direction sought with a large enough effect in the repeat runs; inconclusive means weak or mixed curves; inactive means flat fitted curve, though single readings scatter.
# Assay: qHTS assay to test for compound auto fluorescence at 460 nm (blue) in HEK293 cell free culture (AID 720681)
# Conditions: cell-free medium, autofluorescence 405/460 nm (blue); series mostly up to 91.3 µM; fluorescence, % of fluorescent control: at the top concentration
# Description: U.S. Tox21 Program National Center for Advancing Translational Sciences [NCATS] NIH Chemical Genomics Center [NCGC] U.S. Environmental Protection Agency [EPA] National Institutes of Environmental Health Sciences [NIEHS] National Toxicology Program [NTP] U.S. Food and Drug Administration [FDA] Tox21 Assay Overview: Compound auto fluorescence often interferes with screening of the compound library against various biological targets and signaling pathways. Some of these compounds may have fluorophoric properties. Such properties may interfere with the assay outputs resulting in false positives and/or negatives. To decrease such complications and ensure the compound activities are relevant in terms of biological response, the Tox21 10K compound library was screened for auto fluorescence. From the fluorophores used as reporter signals in our screening assays, the auto fluorescence equivalencies of compounds against three fluorophores have been evaluated: Triamterene, Fluorescein and Rose Bengal sodium for blue, green and red fluorescence, respectively. The fluorescence intensities were measured using Excitation/Emission wavelengths at 405/460nm, 485/535nm and 540/590nm for blue, green and red labels, respectively. This assay includes the blue fluorescence data.
# Tox21 Assay Protocol Summary: 5 uL of culture medium (DMEM containing 10% FBS) per well was dispensed into black wall/clear bottom 1536-well plates using a Multidrop Combi Dispenser (ThermoFisher Scientific, Waltham, MA). After 23 nL compound or DMSO vehicle was transferred into assay plate by a pintool work station (Kalypsys, San Diego, CA), fluorescence intensities in the assay plates were measured by an Envision (PerkinElmer, Shelton, CT) plate reader using three labels for measuring blue, green and red fluorescence at […] 460, 535 and 590nm respectively.
# On the % scale 0 is the no-effect control and ±100 the full control effect.
Compound,"fluorescence, % of fluorescent control",outcome
CCC(C)(C#N)N=NC(C)(C#N)CC (stereo not given),-0.0938% (inactive),
BrCc1ccc(Br)cc1,-0.134% (inactive),
O=C(Cl)c1ccccc1,-0.0121% [at 95.7 µM] (inactive),
CC(C)(C)c1cc(O)ccc1O,,inactive
ClCCCCCCCl,0.142% (inactive),
CCCC[N+](=O)[O-],0.0008% (inactive),
CCN[C@H](C)Cc1cccc(C(F)(F)F)c1,0.13% (inactive),
O=C(Cl)C(Cl)Cl,0.0164% (inactive),
O=P(O)(O)c1ccccc1,-0.0004% (inactive),
COP(=O)(O)OC,0.112% [at 95.7 µM] (inactive),
O=C/C=C/c1ccco1,-0.0624% (inactive),
CNC(=O)Oc1cc(C)c(N(C)C)c(C)c1,-0.0531% (inactive),
O=C1CC(=O)NC(=O)N1,0.0011% (inactive),
ClCCCCl,0.0284% [at 95.7 µM] (inactive),
C#CC(C)(C)O,-0.0003% [at 95.7 µM] (inactive),
COC(=O)[C@@H](N)CCCN/C(N)=N/[N+](=O)[O-],0.0178% [at 46 µM] (inactive),
C[N+]1(C)CCCCC1,0.0497% (inactive),
S=C=S,,inactive
O=C(O)CBr,-0.159% (inactive),
CN(C)CCc1c[nH]c2cccc(OP(=O)(O)O)c12,-0.0327% (inactive),

Compound,"fluorescence, % of fluorescent control",outcome
CC[C@@H](CO)NC(=O)[C@@H]1C=C2c3cccc4c3c(cn4C)C[C@H]2N(C)C1,0.451% [at 46 µM] (inactive),
CC[C@H](N)c1ccccc1,-0.0053% (inactive),
Clc1cc2c(cc1Cl)Oc1cc(Cl)c(Cl)cc1O2,-0.0164% [at 0.37 µM] (inactive),
BrCCc1ccccc1,-0.0535% [at 95.7 µM] (inactive),
CON(C)C(=O)Nc1ccc(Br)c(Cl)c1,0.0571% (inactive),
CCN(CC)CCOC(=O)C(O)(c1ccccc1)c1ccccc1,0.0665% [at 46 µM] (inactive),
COc1cc(CC(C)N)cc(OC)c1OC (stereo not given),-0.0059% [at 95.7 µM] (inactive),
O=C(O)C(Cl)Br (stereo not given),-0.248% [at 95.7 µM] (inactive),
CCOC(=O)CCl,-0.221% (inactive),
COc1cc(CCN)cc(OC)c1OC,-0.035% [at 95.7 µM] (inactive),
CCOC(=O)c1ncn2c1CN(C)C(=O)c1c(I)cccc1-2,-0.0658% [at 46 µM] (inactive),
Cn1c(N)nc2c3cccnc3ccc21,0.0156% (inactive),
COc1cccc(C=O)c1,-0.0455% (inactive),
NNCc1ccccc1,0.0652% [at 95.7 µM] (inactive),
CC(C)(C1CCC(O)CC1)C1CCC(O)CC1 (stereo not given),0.0401% (inactive),
CCCCOC(C)=O,-0.0561% [at 95.7 µM] (inactive),
N[C@@H](Cc1ccc(Oc2cc(I)c(O)c(I)c2)c(I)c1)C(=O)O,0.0362% [at 46 µM] (inactive),
CC(=O)OCC1=C(C(=O)O)N2C(=O)[C@@H](N)[C@H]2SC1,-0.0418% [at 18.6 µM] (inactive),
CNC(=O)Oc1ccccc1C(C)C,-0.158% (inactive),
CC(C)C(C)(N)C#N (stereo not given),-0.106% (inactive),

# — PubChem BioAssay (Tox21)
